# Screening data deposited in PubChem by National Center for Advancing Translational Sciences (NCATS).
# Shown are actives, neighbours in structure and some others; about 0.99% of the full set was active somewhere.
# BLM helicase inh: qHTS Assay for Inhibitors of Bloom's syndrome helicase (BLM). actives 0.2% (n = 350,000). recombinant BLM DNA unwinding, fluorescence dequenching. AID 2528, 2010. Potency, µM (highest dose often 56.1 µM), without a hit: top-dose activity change, negative = inhibition, actives largely listed as inhibitors. RecQ-like DNA helicase BLM (Homo sapiens), P54132;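 note: plate controls were vehicle for no effect and no enzyme for full effect; nearly all actives have a fitted effect of over 35% in size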
# WRN inhibitor: qHTS for Inhibitors of WRN Helicase | Bifunctional 3'-5' exonuclease/ATP-dependent helicase WRN (Homo sapiens), Q14191 | WRN helicase unwinding, fluorescent forked duplex, kinetic | Potency, µM (titrated, usually from 114 µM), without a hit: at the highest dose activity change, negative = inhibition, usual class: inhibitors | actives 0.46% (n = 360,000); note: % is set by controls: 0 for no effect and ±100 for the full control effect; nearly all actives have a fitted effect of over 55% in size
#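 Kinetic fluorescence helicase assay: unwinding of a quenched forked DNA duplex (100 nM final) with 2 mM ATP final raises red fluorescence (525/598 nm). Compounds sat 15 min at room temperature with 20 nM WRN beforehand.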
# RECQ1 helicase: qHTS Assay for Inhibitors of RecQ-Like Dna Helicase 1 (RECQ1) | ATP-dependent DNA helicase Q1 (Homo sapiens), P46063 | RECQ1 DNA unwinding, red fluorescence kinetic read | Potency, µM (titrated, usually from 57.3 µM), for the others: top-dose activity, negative = inhibition, most hits filed as inhibitors | actives 0.54% (n = 240,000) | AID 2549, 2010;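 note: plate controls were vehicle for no effect and no enzyme for full effect; nearly all actives have a fitted effect of over 30% in size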
#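 RECQ1T1 50 nM; forked duplex (20 bp + 30-nt ss tails) 200 nM, ATP 2 mM final; pH 8.0, 2 mM MgCl2, 2.5 ug/ml poly(dI-dC); 15 min compound preincubation; discontinuous kinetic read over 2 h at RT.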
# FEN1 inh-1: qHTS Assay for the Inhibitors of Human Flap endonuclease 1 (FEN1); P39748; Recombinant FEN1 flap cleavage, fluorescence, 15 min; Potency, µM (top dose mostly 114 µM), without a hit: at the top dose activity change, negative = inhibition, actives largely listed as inhibitors; actives 0.35% (n = 390,000); AID 588795, 2011; note: % is set by controls: 0 for no effect and ±100 for the full control effect; nearly all actives have a fitted effect of over 65% in size
#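 Steps: FEN1 (10 nM) dispensed; compound added by pin tool; 15 min at room temperature; substrate added to 50 nM final; reads at 0 min and 15 min; data normalized and fitted (four-parameter Hill).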
# L3MBTL1 block: qHTS Assay for the Inhibitors of L3MBTL1 | AlphaScreen L3MBTL1–H3K9me1 peptide binding | Lethal(3)malignant brain tumor-like protein 1 (Homo sapiens), Q9Y468 | Potency, µM (series often up to 57.1 µM), for the others: at the top dose activity, negative = inhibition, actives largely listed as inhibitors | actives 0.66% (n = 230,000); note: % is set by controls: 0 for no effect and ±100 for the full control effect; nearly all actives have a fitted effect of over 60% in size
# Target sequence (Q9Y468 whole entry, looked up): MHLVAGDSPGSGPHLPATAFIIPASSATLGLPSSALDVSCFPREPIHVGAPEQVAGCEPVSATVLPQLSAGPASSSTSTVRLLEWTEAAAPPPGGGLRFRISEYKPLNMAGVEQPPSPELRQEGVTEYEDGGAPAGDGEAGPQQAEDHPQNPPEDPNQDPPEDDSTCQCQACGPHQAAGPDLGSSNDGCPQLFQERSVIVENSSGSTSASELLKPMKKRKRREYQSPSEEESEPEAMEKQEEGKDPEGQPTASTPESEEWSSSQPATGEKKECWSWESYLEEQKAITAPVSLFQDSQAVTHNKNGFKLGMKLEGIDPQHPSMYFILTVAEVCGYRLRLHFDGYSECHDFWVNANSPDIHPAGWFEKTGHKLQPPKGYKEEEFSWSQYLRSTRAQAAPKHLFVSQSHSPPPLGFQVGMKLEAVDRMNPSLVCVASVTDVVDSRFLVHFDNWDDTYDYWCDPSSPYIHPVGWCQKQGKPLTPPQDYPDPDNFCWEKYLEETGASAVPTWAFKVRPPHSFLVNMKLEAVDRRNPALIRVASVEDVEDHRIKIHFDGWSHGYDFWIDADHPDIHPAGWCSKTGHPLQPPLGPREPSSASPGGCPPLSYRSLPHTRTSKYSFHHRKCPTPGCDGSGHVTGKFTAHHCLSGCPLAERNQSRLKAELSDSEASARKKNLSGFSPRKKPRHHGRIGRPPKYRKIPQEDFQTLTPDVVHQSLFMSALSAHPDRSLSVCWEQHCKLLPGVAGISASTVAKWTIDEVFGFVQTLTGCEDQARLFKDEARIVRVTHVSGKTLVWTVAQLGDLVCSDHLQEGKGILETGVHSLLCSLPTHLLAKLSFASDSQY
#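 L3MBTL1 (50 nM) pre-complexed 30 min with biotinylated H3(1-15)K9me1 peptide (75 nM), then compounds added for 30 min at room temperature; AlphaScreen streptavidin donor/nickel chelate acceptor beads (10 ug/mL final) read after 30 min dark incubation.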
# FEN1 inh-2: qHTS Assay for the Inhibitors of FEN1: Confirmatory Assay for Cherry-picked Compounds | FEN1 flap cleavage, TAMRA/BHQ2 fluorogenic DNA substrate | shares compounds with FEN1 inh-1 | actives 79% (n = 880) | Potency, µM, most hits filed as inhibitors; note: nearly all actives have a fitted effect of over 60% in size
# The depositor's hits bear a star; i = inactive; ? = inconclusive; . = no result shown; [ ] = remark or other dose. Calls come from the whole dose curve; as a rule, active = well fitted curve in the direction sought with a large enough effect; inconclusive = small, poorly fitted or top-dose-only effect, or another doubt; inactive = no such curve, though single readings can be large; an effect the other way counts as inactive or inconclusive. Potency is the fitted concentration of half-maximal effect.
SMILES,BLM helicase inh,WRN inhibitor,RECQ1 helicase,FEN1 inh-1,L3MBTL1 block,FEN1 inh-2
CC1CCN(C(C(=O)NC2CCCCC2)c2cc3c(cc2[N+](=O)[O-])OCO3)CC1 (centres undefined),-5%,3%,-4%,4%,-15%,.
COc1cccc(C(C(=O)NC2CCCC2)N(C(=O)c2ccco2)c2ccc(NC(C)=O)cc2)c1OC (centres undefined),-6%,3%,.,3%,.,.
N#Cc1nc(-c2cccs2)oc1NCCCN1CCOCC1,2%,-13%[57.1 µM],-5%,-13%,-7%,.
O=C(CSc1nnc(-c2cccc(S(=O)(=O)N3CCCC3)c2)n1-c1ccccc1)Nc1ccc(C(=O)O)cc1,?,50µM*,-13%,?,.,76*
O=c1[nH]nc(CNc2ccc(C(F)(F)F)cc2)c2ccccc12,-6%,-2%,-3%,14%,-7%,.
COc1cc(/C=C2/SC(=S)N(CC3CCCO3)C2=O)ccc1O (centres undefined),-19%,79µM*,32µM*,45µM*,-27%,43*
CC(=O)C1CCC2C3CC=C4CC(SC(=N)N)CCC4(C)C3CCC12C (centres undefined),.,37%,.,?,.,?
CC(NC1=CC(=O)c2cccnc2C1=O)C(O)c1ccccc1 (centres undefined),.,?,.,?,.,?
CC(C(=O)NCC1CCCCC1)N(C)CC(=O)Nc1ccc(N2CCOCC2)cc1 (centres undefined),1%,-3%,i,5%,.,.
CC(=O)Nc1sc2c(c1-c1nc3ccccc3s1)CCN(C)C2,.,.,.,.,.,5.4*
CCC(C)Sc1nc2c(cnn2-c2ccc(C)c(C)c2)c(=O)[nH]1 (centres undefined),3%,3%,-6%,-2%,-4%,.
O=C(CSc1nc2ccccc2s1)Nc1ccc(N2CCOCC2)c(Cl)c1,-6%,-3%,-14%,-5%,-1%,.
Cc1nc(Nc2ccncc2)c2oc3ccccc3c2n1,56%,20%[57.1 µM],-3%,45µM*,.,43*
Cc1cc[n+](-c2[nH]c(=O)sc2/C=N/N=C(\[O-])c2ccccc2)cc1,-1%,?,-3%,-32%,?,67*
O=C(O)C(Cc1ccccc1)N1C(=O)/C(=C/c2ccccc2)SC1=S (centres undefined),0%,1%,9%,-3%,-28%,.
COc1cc(/C=C2\SC(=S)N(Nc3ccccc3)C2=O)ccc1O,-28%,16µM*,-2%,?,?,85*
CCOc1ccc2c(ccc(/C=C/c3cc(C)c4cccnc4c3O)[n+]2C)c1,.,10µM*,.,8.9µM*,.,12*
CC(=O)c1cccc(S(=O)(=O)NCCC(=O)NC2CCCCCC2)c1,.,7%,.,1%,-2%,.
O=c1[nH]c2cnn(-c3ccccc3)c2c(=O)n1O,.,8%[11.6 µM],.,0.5µM*,.,21*
C/C=C\C=C/C(=O)Nc1cccc(C2=NOC3(C2)C[C@H](C(N)=O)N(C(=O)CC)C3)c1 (some centres undefined),-3%,-19%,9%,2%,.,.
c1ccc2c(c1)c1c(c3ccccc32)CN2CCCC2C1 (centres undefined),.,0%[11.6 µM],.,18µM*,.,38*
O=C(NC1CC1)C1=C[C@H](c2ccc3c(c2)OCO3)C[C@H](OCc2ccc(CO)cc2)O1,-7%,8%,-15%,11%,10%,.
O=C1C2CC=C(Cl)CC2C(=O)N1CCN1CCOCC1 (centres undefined),1%,-5%,i,6%,.,.
Cc1ccc(C)c(CN2C(=O)C(O)(c3c(C)[nH]c4ccccc34)c3ccccc32)c1 (centres undefined),-3%,.,.,-11%,.,.
CC(=O)Nc1sc2c(c1-c1nc3ccccc3s1)CCOC2,.,.,.,.,.,?
CC(=O)c1cccc(NC(=O)c2cccc(N3C(=O)c4ccccc4C3=O)c2)c1,-17%,?,.,?,.,?
CCN1CCCC1CNC(=O)c1cc2c(-c3ccc(Cl)cc3)nn(C)c2s1 (centres undefined),184%,37%,10%,50µM*,.,43*
COc1ccc(OC)c(Nc2nc(NCCO)c3ccccc3n2)c1,-27%,-27%[57.1 µM],.,?,-2%,?
